Experimental data published in PubChem BioAssay (NCI).
This is part of a sample that, as a whole, favours compounds with a hit. Of some 83,000 tested, about 20% had one in any assay.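 Growth was measured after 48 h exposure to one concentration of compound in 96-well plates. Values under 10 count as active.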 Activity calls are given as the source filed them.

Experiments:
Test in all cases: NCI-60 one-dose screen, 48 h (100 = growth as untreated, 0 = no growth, -100 = all killed)
Conditions in all cases: 10 µM unless noted
HCT-15 colon = system: HCT-15 colon
HT29 colon = system: HT29 colon
SNB-75 CNS = system: SNB-75 CNS
SNB-19 CNS = system: SNB-19 CNS
U251 CNS = system: U251 CNS
PC-3 prostate = system: PC-3 prostate
SK-MEL-5 melanoma = system: SK-MEL-5 melanoma
UACC-62 melanoma = system: UACC-62 melanoma
LOX IMVI melanoma = system: LOX IMVI melanoma
SK-MEL-28 melanoma = system: SK-MEL-28 melanoma
SK-MEL-2 melanoma = system: SK-MEL-2 melanoma
EKVX NSCLC = system: EKVX NSCLC
SN12C renal = system: SN12C renal
UO-31 renal = system: UO-31 renal
TK-10 renal = system: TK-10 renal
ACHN renal = system: ACHN renal
CAKI-1 renal = system: CAKI-1 renal
A498 renal = system: A498 renal
CCRF-CEM leukemia = system: CCRF-CEM leukemia
MOLT-4 leukemia = system: MOLT-4 leukemia

Measured: growth

COc1ccc(Cl)cc1NC(N)=S
inactive: HCT-15 colon 103% | HT29 colon 98.7% | SNB-75 CNS 86.6% | SNB-19 CNS 111% | U251 CNS 97.7% | PC-3 prostate 93% | SK-MEL-5 melanoma 104% | UACC-62 melanoma 102% | LOX IMVI melanoma 96.7% | SK-MEL-28 melanoma 108% | SK-MEL-2 melanoma 107% | EKVX NSCLC 105% | SN12C renal 105% | UO-31 renal 97% | TK-10 renal 89.5% | ACHN renal 110% | CAKI-1 renal 97.3% | A498 renal 95.9% | CCRF-CEM leukemia 105% | MOLT-4 leukemia 99.7%

COC(=O)CC/C(C)=N\Nc1ccc([N+](=O)[O-])cc1
inactive: HCT-15 colon 34.8% | HT29 colon 46.6% | SNB-75 CNS 91.5% | SNB-19 CNS 99.4% | U251 CNS 68.4% | PC-3 prostate 45.8% | SK-MEL-5 melanoma 73.8% | UACC-62 melanoma 26.6% | LOX IMVI melanoma 16.2% | SK-MEL-28 melanoma 96% | SK-MEL-2 melanoma 57.3% | EKVX NSCLC 59.2% | SN12C renal 81.9% | UO-31 renal 35.5% | TK-10 renal 63.3% | ACHN renal 36.2% | CAKI-1 renal 41.4% | A498 renal 77.3% | CCRF-CEM leukemia 35% | MOLT-4 leukemia 34%

CCCCC[C@@H]1Cc2cc(O)c(C(=O)O)c3c2[C@H](C[C@@]2(CCCO2)O3)O1
inactive: HCT-15 colon 112% | HT29 colon 113% | SNB-75 CNS 98.1% | SNB-19 CNS 107% | U251 CNS 105% | PC-3 prostate 101% | SK-MEL-5 melanoma 111% | UACC-62 melanoma 110% | LOX IMVI melanoma 93.6% | SK-MEL-28 melanoma 109% | SK-MEL-2 melanoma 67.4% | EKVX NSCLC 108% | SN12C renal 104% | UO-31 renal 44.7% | TK-10 renal 129% | ACHN renal 108% | CAKI-1 renal 102% | A498 renal 133% | CCRF-CEM leukemia 94.5% | MOLT-4 leukemia 62.6%

COC(=O)CCCCN=Cc1c(O)c(O)c(C(C)C)c2cc(C)c(-c3c(C)cc4c(C(C)C)c(O)c(O)c(C=NCCCCC(=O)OC)c4c3O)c(O)c12
active: HT29 colon 4.56%
inactive: HCT-15 colon 11.1% | SNB-75 CNS 42.6% | SNB-19 CNS 17.6% | U251 CNS 11.1% | PC-3 prostate 12.1% | SK-MEL-5 melanoma 28.6% | UACC-62 melanoma 33.5% | LOX IMVI melanoma 17.4% | SK-MEL-28 melanoma 31.1% | SK-MEL-2 melanoma 17.3% | EKVX NSCLC 14.4% | SN12C renal 16.1% | UO-31 renal 14.7% | TK-10 renal 12.6% | ACHN renal 13.4% | CAKI-1 renal 50.8% | A498 renal 12.2% | CCRF-CEM leukemia 18.4% | MOLT-4 leukemia 14.4%

COc1ccc(/C=C/C(=O)OCC(=O)NNC(=O)c2ccccc2)cc1OC
inactive: HCT-15 colon 108% | HT29 colon 105% | SNB-75 CNS 78.2% | SNB-19 CNS 111% | U251 CNS 97% | PC-3 prostate 97.3% | SK-MEL-5 melanoma 97.8% | UACC-62 melanoma 98.4% | LOX IMVI melanoma 87.1% | SK-MEL-28 melanoma 125% | SK-MEL-2 melanoma 68.6% | EKVX NSCLC 84.4% | SN12C renal 101% | UO-31 renal 80.9% | TK-10 renal 121% | ACHN renal 90.2% | CAKI-1 renal 83.5% | A498 renal 93% | CCRF-CEM leukemia 93.8% | MOLT-4 leukemia 70.1%

COc1ccc(C(=O)N2CCN(C(=O)c3cc(OC)c(OC)c(OC)c3)CC2)cc1OCCCCOc1cc2c(cc1OC)C(=O)N1CCC[C@H]1C=N2
inactive: HCT-15 colon 118% | HT29 colon 45.8% | SNB-75 CNS 110% | SNB-19 CNS 99.4% | U251 CNS 101% | PC-3 prostate 104% | SK-MEL-5 melanoma 71% | UACC-62 melanoma 97.2% | LOX IMVI melanoma 106% | SK-MEL-28 melanoma 136% | SK-MEL-2 melanoma 31.9% | EKVX NSCLC 113% | SN12C renal 97.9% | UO-31 renal 32.7% | TK-10 renal 157% | ACHN renal 105% | CAKI-1 renal 81.4% | A498 renal 95.5% | CCRF-CEM leukemia 86.4% | MOLT-4 leukemia 108%

NC(C(=O)O)C(O)c1ccc(OCc2ccccc2)c(OCc2ccccc2)c1 (stereo not given)
inactive: HCT-15 colon 97.6% | HT29 colon 97.3% | SNB-75 CNS 77.6% | SNB-19 CNS 97.1% | U251 CNS 91% | PC-3 prostate 89.1% | SK-MEL-5 melanoma 103% | UACC-62 melanoma 97.8% | LOX IMVI melanoma 99.1% | SK-MEL-28 melanoma 110% | SK-MEL-2 melanoma 104% | EKVX NSCLC 104% | SN12C renal 107% | UO-31 renal 92.1% | TK-10 renal 104% | ACHN renal 101% | CAKI-1 renal 93.3% | A498 renal 85.3% | CCRF-CEM leukemia 94.6% | MOLT-4 leukemia 98.9%

c1cncc(CNc2ccccc2-c2nnc(Nc3ccc4c(c3)OCCO4)o2)c1
inactive: HCT-15 colon 19% | SNB-75 CNS 33.1% | SNB-19 CNS 38.1% | U251 CNS 30.8% | PC-3 prostate 36.5% | UACC-62 melanoma 39.8% | LOX IMVI melanoma 27.1% | SK-MEL-28 melanoma 68.9% | SK-MEL-2 melanoma 15.8% | EKVX NSCLC 49.8% | SN12C renal 37.7% | UO-31 renal 47.1% | TK-10 renal 63.1% | ACHN renal 40.4% | CAKI-1 renal 34.3% | A498 renal 11.3% | CCRF-CEM leukemia 14% | MOLT-4 leukemia 22.1%
active: HT29 colon 2.31% | SK-MEL-5 melanoma -9.92%

Cc1ccc2c(c1)C(C)Cc1c(ncnc1-n1cnc3ccccc31)N2C (stereo not given)
active: HT29 colon 4.56% | SNB-75 CNS -10.3% | A498 renal -16%
inactive: HCT-15 colon 12.3% | SNB-19 CNS 34% | U251 CNS 18.4% | PC-3 prostate 21.9% | SK-MEL-5 melanoma 12.2% | UACC-62 melanoma 26% | LOX IMVI melanoma 34% | SK-MEL-28 melanoma 61.8% | SK-MEL-2 melanoma 38.6% | EKVX NSCLC 40.1% | SN12C renal 37.5% | UO-31 renal 40.1% | TK-10 renal 13.8% | ACHN renal 35.4% | CAKI-1 renal 24.6% | CCRF-CEM leukemia 10% | MOLT-4 leukemia 11.7%

C#CCC1(c2ccc(F)c(F)c2)NS(=O)(=O)c2ccccc21 (stereo not given)
inactive: HCT-15 colon 103% | HT29 colon 82.9% | SNB-75 CNS 99.1% | SNB-19 CNS 108% | U251 CNS 96.4% | PC-3 prostate 91.8% | SK-MEL-5 melanoma 103% | UACC-62 melanoma 106% | LOX IMVI melanoma 98% | SK-MEL-28 melanoma 121% | SK-MEL-2 melanoma 91.2% | EKVX NSCLC 103% | SN12C renal 106% | UO-31 renal 86.4% | TK-10 renal 83.6% | ACHN renal 113% | CAKI-1 renal 94.4% | A498 renal 109% | CCRF-CEM leukemia 99.2% | MOLT-4 leukemia 90%

O=c1oc2c([nH]c3ccc4ccccc4c32)c2ccccc12
inactive: HCT-15 colon 105% | HT29 colon 111% | SNB-75 CNS 126% | SNB-19 CNS 108% | U251 CNS 100% | PC-3 prostate 97.7% | SK-MEL-5 melanoma 85.5% | UACC-62 melanoma 93.8% | LOX IMVI melanoma 98.8% | SK-MEL-28 melanoma 134% | SK-MEL-2 melanoma 107% | EKVX NSCLC 85.4% | SN12C renal 106% | UO-31 renal 128% | TK-10 renal 127% | ACHN renal 110% | CAKI-1 renal 109% | A498 renal 106% | CCRF-CEM leukemia 97.6% | MOLT-4 leukemia 85.2%

ClC1=C(Cl)C(Cl)=C(Cl)C1=Cc1ccc(Cl)cc1Cl
inactive: HT29 colon 10.1%
active: HCT-15 colon -56.5% | SNB-75 CNS -45.6% | SNB-19 CNS -6.26% | U251 CNS -75.1% | PC-3 prostate -16.5% | SK-MEL-5 melanoma -88.1% | UACC-62 melanoma -29% | LOX IMVI melanoma -95% | SK-MEL-28 melanoma -28.5% | SK-MEL-2 melanoma -2.84% | EKVX NSCLC -19.8% | SN12C renal -31.1% | UO-31 renal -81.8% | TK-10 renal -5.11% | ACHN renal -75.7% | CAKI-1 renal -41.2% | A498 renal -89.6% | CCRF-CEM leukemia 3.34% | MOLT-4 leukemia 4.59%

Cc1ccccc1C(=O)c1ccccc1C(=O)O
inactive: HCT-15 colon 107% | HT29 colon 111% | SNB-75 CNS 84.8% | SNB-19 CNS 111% | U251 CNS 104% | PC-3 prostate 96.8% | SK-MEL-5 melanoma 104% | UACC-62 melanoma 104% | LOX IMVI melanoma 95.9% | SK-MEL-28 melanoma 109% | SK-MEL-2 melanoma 124% | EKVX NSCLC 105% | SN12C renal 105% | UO-31 renal 89.7% | TK-10 renal 96.5% | ACHN renal 111% | CAKI-1 renal 88.8% | A498 renal 126% | CCRF-CEM leukemia 103% | MOLT-4 leukemia 99.5%

CC(C)CCC[C@@H](C)[C@H]1CC[C@H]2[C@@H]3CC[C@H]4C/C(=N/O)CC[C@]4(C)[C@H]3CC[C@]12C
inactive: HCT-15 colon 111% | HT29 colon 105% | SNB-75 CNS 96.9% | SNB-19 CNS 104% | U251 CNS 96.6% | PC-3 prostate 83.4% | SK-MEL-5 melanoma 98.3% | UACC-62 melanoma 98.6% | LOX IMVI melanoma 96.6% | SK-MEL-28 melanoma 116% | SK-MEL-2 melanoma 101% | EKVX NSCLC 101% | SN12C renal 103% | UO-31 renal 94.3% | TK-10 renal 105% | ACHN renal 110% | CAKI-1 renal 96.7% | A498 renal 98.5% | CCRF-CEM leukemia 100% | MOLT-4 leukemia 95.9%

Nc1nn2cc(-c3ccc(Cl)s3)nc2c2ccccc12
inactive: HCT-15 colon 87.5% | HT29 colon 92% | SNB-75 CNS 81.6% | SNB-19 CNS 93% | U251 CNS 94.7% | PC-3 prostate 83.8% | SK-MEL-5 melanoma 84% | UACC-62 melanoma 81.6% | LOX IMVI melanoma 82.2% | SK-MEL-28 melanoma 94.2% | SK-MEL-2 melanoma 49.9% | EKVX NSCLC 86.7% | SN12C renal 91.9% | UO-31 renal 67.1% | TK-10 renal 113% | ACHN renal 79.6% | CAKI-1 renal 74.6% | A498 renal 59.5% | CCRF-CEM leukemia 76.8% | MOLT-4 leukemia 44.4%
